Where “and” joins values, the source holds several entries; their conditions need not be identical. Identical values can stand only once. About 83,000 compounds went through this panel and 20% of them were active in at least one assay; those are over-represented in the sample as a whole.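 For each line, cells grew in 96-well plates with the test compound present at a single concentration for 48 hours.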 Unmarked numbers belong to inactive results. Calls of active or inactive are those of the source. How the source made its calls: active means growth percent below 10; inactive means the rest.
What was measured:
Experiment in all cases: NCI-60 one-dose screen, 48 h (100 = growth as untreated, 0 = no growth, -100 = all killed)
Conditions in all cases: 10 µM unless noted
[1] = test system: T-47D breast
[2] = test system: BT-549 breast
[3] = test system: MDA-MB-435 melanoma
[4] = test system: SW-620 colon
[5] = test system: MCF7 breast
[6] = test system: HCT-116 colon
[7] = test system: HCC-2998 colon
[8] = test system: KM12 colon
[9] = test system: MDA-MB-468 breast

Compound | growth [1] | growth [2] | growth [3] | growth [4] | growth [5] | growth [6] | growth [7] | growth [8] | growth [9]
C/C(=N/O)c1ccc(NC(=O)CSc2nnc(-c3ccc(-c4nc5ccc(Cl)cc5[nH]4)cc3)o2)cc1 | 11.8% | 14.2% | -32.9% (active) | -54.9% (active) | 3.95% (active) | 4.71% (active) | 71.2% | 2.42% (active) | 64.9%
Cn1cc(-c2cc(N)n3nc(-c4c[nH]c5ccc(F)cc45)cc3n2)c2cc(Br)cnc21 | 54.5% | 92.6% | 78.8% | 17.2% | 47.1% | -26.9% (active) | 13.8% | 3.18% (active) | 20.7%
COc1cc(C2CC(c3ccc(C(F)(F)F)cc3)=Nc3c(N)nc(N)nc3N2)ccc1Oc1nc(Nc2ccc(F)cc2)nc(N(C)C)n1 (stereo not drawn) | 57.8% | 70.3% | 59.7% | 53.2% | 3.18% (active) | -16.4% (active) | -17.8% (active) | 32.6% | -8.26% (active)
CS(=O)(=O)Nc1cccc(-n2c(COc3ccc(OC(F)(F)F)cc3)nc3ccccc32)c1 | 62.2% and 85% | 98% and 96.5% | 102% and 103% | 97.3% and 108% | 65.6% and 102% | 85.9% and 104% | 114% and 113% | 91.9% and 101% | 107% and 106%
Cc1ccc(C(=O)Nc2cc(-n3ccnc3)cc(C(F)(F)F)c2)cc1-n1cc(-c2cnc3cccnn23)nn1 | 113% | 247% | 63.4% | 81.9% | 101% | 55.1% | 86.3% | 80.1% | 121%
O=S(=O)(c1nc(-c2ccc(Br)cc2)oc1-c1ccc(Cl)cc1)N1CCCC(O)C1 (stereo not drawn) | 28.8% | 76.1% | 60% | 57% | 41.5% | 42.5% | 33.8% | 39% | 45.6%
S=C(NCCc1ccccc1)Nc1ccc(OCc2nc3ccc(Cl)cc3[nH]2)cc1 | 34.9% | 45.9% | 36.6% | 37% | 7.94% (active) | 18.9% | 3.57% (active) | 18.6% | 21.7%
COc1ccc2[nH]c(=O)c(CSc3ccccc3Nc3nccc(-c4ccc5c(c4)OCO5)n3)cc2c1 | 52% | 67.3% | 74.5% | 106% | 68.2% | 70% | 110% | 89.7% | 66.5%
CN(CCSSCCN1CCOCC1)C(=O)Oc1cc2c(c3ccccc13)[C@H](CCl)CN2C(=O)c1cc2cc(OCCCN3CCC3)ccc2[nH]1 | -41.9% (active) | -52.5% (active) | -36.5% (active) | -8.71% (active) | -60.8% (active) | -49.1% (active) | -64.7% (active) | -23.5% (active) | -80% (active)
Cc1ccc2c(c1)/C(=C/C(=O)c1cc3ccccc3oc1=O)C(=O)N2 | 72.8% | 68.8% | 75.5% | -94.7% (active) | 55.9% | 18.9% | 106% | 86.9% | -69.3% (active)
N#Cc1cc(-c2ccnc(Nc3ccc(N4CCN(C5COC5)CC4)cc3)n2)ccc1N1CCCC1 | 91% | 34.1% | 66.9% | 72.7% | 85.8% | 49% | 75.4% | 83.2% | 38.8%
CC1=C(C(=O)Nc2ccccc2)C(c2cccc3ccccc23)n2c(nc3ccccc32)N1 (stereo not drawn) | 88.9% | -2.15% (active) | 74.4% | 67.6% | 38.5% | 0.0484% (active) | 90.5% | 89.9% | 49.9%

Reference: PubChem BioAssay (NCI)
